Reference: PubChem BioAssay
Activity calls are given as the source filed them.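 The calls were made as follows: active = mean inhibition over 43.08%, the solvent-only control mean plus 3 SD; inactive = the rest.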

Molecular target: Nuclear receptor coactivator 3 (Homo sapiens) (UniProt Q9Y6Q9)
Assay: NCOA3 GAL4-fusion reporter inhibition – cell-based, luminescence, quadruplicate, confirmation (AID 588792);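 also: 0% = DMSO treated cells and 100% = gossypol at 36 µM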
Conditions: HEK293 GAL4-SRC3 luciferase reporter, at 3.6 µM, stronger effect = higher value

Chain of Nuclear receptor coactivator 3 (Homo sapiens) (Q9Y6Q9 whole entry, looked up, the tested form may be a part): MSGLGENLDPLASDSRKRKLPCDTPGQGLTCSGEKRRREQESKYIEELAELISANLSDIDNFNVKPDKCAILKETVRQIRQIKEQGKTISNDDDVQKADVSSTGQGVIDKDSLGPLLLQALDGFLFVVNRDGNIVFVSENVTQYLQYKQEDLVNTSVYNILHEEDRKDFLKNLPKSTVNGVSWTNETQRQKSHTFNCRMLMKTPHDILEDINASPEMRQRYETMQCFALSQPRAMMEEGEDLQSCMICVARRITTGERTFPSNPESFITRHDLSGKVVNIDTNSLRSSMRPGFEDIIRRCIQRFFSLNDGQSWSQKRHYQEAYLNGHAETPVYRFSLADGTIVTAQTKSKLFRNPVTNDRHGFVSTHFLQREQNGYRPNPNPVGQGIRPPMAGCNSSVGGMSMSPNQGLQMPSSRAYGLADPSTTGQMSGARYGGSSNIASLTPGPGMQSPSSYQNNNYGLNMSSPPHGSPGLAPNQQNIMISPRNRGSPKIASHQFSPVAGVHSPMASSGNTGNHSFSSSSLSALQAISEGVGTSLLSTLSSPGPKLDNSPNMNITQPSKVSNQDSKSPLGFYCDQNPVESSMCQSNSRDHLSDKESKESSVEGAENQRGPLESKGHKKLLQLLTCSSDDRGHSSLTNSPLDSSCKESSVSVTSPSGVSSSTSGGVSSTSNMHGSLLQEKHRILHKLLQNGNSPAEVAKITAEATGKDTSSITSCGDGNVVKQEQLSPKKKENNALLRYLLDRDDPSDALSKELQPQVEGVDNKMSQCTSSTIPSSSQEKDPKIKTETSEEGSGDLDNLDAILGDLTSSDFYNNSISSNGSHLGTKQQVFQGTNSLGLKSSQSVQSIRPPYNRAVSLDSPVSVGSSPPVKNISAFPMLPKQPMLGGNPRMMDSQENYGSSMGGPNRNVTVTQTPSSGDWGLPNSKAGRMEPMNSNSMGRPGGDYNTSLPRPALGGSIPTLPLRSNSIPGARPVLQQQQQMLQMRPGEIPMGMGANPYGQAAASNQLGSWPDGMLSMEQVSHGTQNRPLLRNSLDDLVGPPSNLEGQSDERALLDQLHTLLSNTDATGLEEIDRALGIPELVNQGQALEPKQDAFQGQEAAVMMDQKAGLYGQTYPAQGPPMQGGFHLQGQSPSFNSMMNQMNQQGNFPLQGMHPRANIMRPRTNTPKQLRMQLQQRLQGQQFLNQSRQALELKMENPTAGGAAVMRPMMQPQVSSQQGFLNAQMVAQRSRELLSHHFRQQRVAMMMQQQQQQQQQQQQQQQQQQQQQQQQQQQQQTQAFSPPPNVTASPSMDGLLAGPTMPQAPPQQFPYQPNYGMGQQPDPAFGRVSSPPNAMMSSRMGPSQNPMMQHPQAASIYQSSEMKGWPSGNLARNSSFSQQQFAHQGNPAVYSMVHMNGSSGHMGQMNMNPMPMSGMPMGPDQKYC

SMILES	inhibition
Cc1cc(NC2CCCCC2)nc(NCc2ccccc2)n1	18.8% (inactive)
COCCNC(=O)c1cc(-c2ccccn2)nc2ccc(S(=O)(=O)N3CCC(C)CC3)cc12	30.4% (inactive)
Cc1ccc(S(=O)(=O)NC(=O)c2cc(C)n(-c3ccccc3)c2C)cc1	-1.88% (inactive)
Cc1nc(Nc2nc(CSc3nc4ccccc4[nH]3)cc(=O)[nH]2)nc2ccccc12	-5.42% (inactive)
O=C(Nc1sc2c(c1C(=O)O)CCCC2)c1ccc(F)cc1	0.98% (inactive)
Cc1nn(C)c(C)c1CN(C)C(=O)c1cnn2c1NC(c1ccccc1)CC2C(F)(F)F (stereo not given)	21.2% (inactive)
CCn1cc(C(=O)NCc2ccco2)c(=O)c2cc(S(=O)(=O)N3CCCCCC3)ccc21	20% (inactive)
NC(=S)N/N=C1\CCOc2ccc(Cl)cc21	34.6% (inactive)
O=C(Nc1sc2c(c1C(=O)O)CCCC2)c1ccc(Cl)cc1	30.9% (inactive)
CN(C)c1cc[n+](CC(=O)Nc2ccc(Oc3ccccc3)cc2)cc1	15.7% (inactive)
COc1ccc(CN(Cc2cccn2C)S(=O)(=O)c2ccc(C)cc2)cc1	1.22% (inactive)
CC(=O)Nc1ccc(NC(=O)c2ccc(N(Cc3ccccc3C)S(C)(=O)=O)cc2)cc1	-0.29% (inactive)
Cc1cc(C)nc(/N=C(\N)Nc2ccccc2-c2ccccc2)n1	-12% (inactive)
Cc1ccc(O)c(C(=O)c2cnc3c(c2)COc2ccccc2-3)c1	-8.22% (inactive)
CC(=O)c1c(C)[nH]c(C(=O)Nc2ccc(Cl)c(S(=O)(=O)N3CCOCC3)c2)c1C	18.6% (inactive)
O=C(Nc1ncc(Cc2ccc(C(F)(F)F)cc2)s1)c1ccc(-c2cccc([N+](=O)[O-])c2)o1	0.3% (inactive)
CSc1cccc(N/C(=N/S(=O)(=O)c2ccccc2)NN)c1	5.54% (inactive)
COc1cccc(/C=N/Nc2ncnc(Cl)c2N)c1O	78.1% (active)
COc1ccc(S(=O)(=O)N2CCCCCC2)cc1C(=O)N(C)CC(=O)Nc1cc(C)ccc1C	8.3% (inactive)
COC(=O)N/N=C/c1cn(Cc2ccc(Cl)cc2Cl)c2ccccc12	18.6% (inactive)
CC1Cc2cc(-c3csc(NC(=O)Cc4ccccc4)n3)ccc2N1S(C)(=O)=O (stereo not given)	23.8% (inactive)
O=C(Nc1ccc(OC(F)(F)F)cc1)Nc1cccc([N+](=O)[O-])c1	-15.5% (inactive)
COC(=O)/C(C#N)=C\c1c(OC)[nH]c2ccccc12	18.6% (inactive)
Clc1ccc(-c2c[n+](Cc3ccc(Cl)cc3Cl)c3n2CCCCC3)cc1	6.98% (inactive)
COc1cccc(CNCCO)c1OCc1ccccc1	-2.38% (inactive)
